From PubChem BioAssay AID1159580 (chemical genetic matrix, 2015)
Hit rate of the full screen: of about 5,500 compounds, about 2,000 (36%) were called active. Inconclusive results (about 18%) are left out. Rule as the data show it: active = normalized growth mostly below about 0.91 (no sharp cut-off); inconclusive = no clear call, values can overlap the other calls; inactive = mostly above about 0.92. The list shows a part of the results.

Assay: chemical genetic growth profiling, strain panel (AID 1159580);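 also: tested at 20 µM; growth read once vehicle control cultures reached saturation at 30 °C; 1 = growth at the plate median or of vehicle wells; lower values mean less growth of the strain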
Details: S. cerevisiae deletion strains, growth OD
[1] = locus YAR019C, strain CDC15, stronger effect = lower value
[2] = locus YBL105C, strain PKC1, stronger effect = lower value
[3] = locus YBR135W, strain CKS1, stronger effect = lower value
[4] = locus YBR136W, strain MEC1, stronger effect = lower value
[5] = locus YBR160W, strain CDC28, stronger effect = lower value
[6] = locus YDL017W, strain CDC7, stronger effect = lower value
[7] = locus YDL028C, strain MPS1, stronger effect = lower value
[8] = locus YDL101C, strain DUN1, stronger effect = lower value
[9] = locus YDL108W, strain KIN28, stronger effect = lower value
[10] = locus YDL132W, strain cdc53, stronger effect = lower value
[11] = locus YDL214C, strain PRR2, stronger effect = lower value
[12] = locus YDR052C, strain DBF4, stronger effect = lower value
[13] = locus YDR054C, strain cdc34, stronger effect = lower value
[14] = locus YDR226W, strain ADK1, stronger effect = lower value
[15] = locus YDR477W, strain SNF1, stronger effect = lower value
[16] = locus YER123W, strain YCK3, stronger effect = lower value
[17] = locus YER133W, strain GLC7, stronger effect = lower value
[18] = locus YFL009W, strain cdc4, stronger effect = lower value
[19] = locus YFL029C, strain CAK1, stronger effect = lower value
[20] = locus YFR003C, strain YPI1, stronger effect = lower value
[21] = locus YFR019W, strain FAB1, stronger effect = lower value
[22] = locus YFR028C, strain CDC14, stronger effect = lower value
[23] = locus YGR040W, strain KSS1, stronger effect = lower value
[24] = locus YGR052W, strain FMP48, stronger effect = lower value
[25] = locus YGR092W, strain DBF2, stronger effect = lower value
[26] = locus YHR030C, strain SLT2, stronger effect = lower value
[27] = locus YHR079C, strain IRE1, stronger effect = lower value
[28] = locus YHR082C, strain KSP1, stronger effect = lower value
[29] = locus YHR205W, strain SCH9, stronger effect = lower value
[30] = locus YIL147C, strain SLN1, stronger effect = lower value
[31] = locus YJL095W, strain BCK1, stronger effect = lower value
[32] = locus YJL128C, strain PBS2, stronger effect = lower value
[33] = locus YJL157C, strain FAR1, stronger effect = lower value
[34] = locus YJR016C, strain ILV3, stronger effect = lower value
[35] = locus YJR066W, strain TOR1 (second series), stronger effect = lower value
[36] = locus YJR066W, strain TOR1, stronger effect = lower value
[37] = locus YKL048C, strain ELM1, stronger effect = lower value
[38] = locus YKL067W, strain YNK1, stronger effect = lower value
[39] = locus YKL101W, strain HSL1, stronger effect = lower value
[40] = locus YKL193C, strain SDS22, stronger effect = lower value
[41] = locus YKL203C, strain TOR2, stronger effect = lower value
[42] = locus YLR113W, strain HOG1, stronger effect = lower value
[43] = locus YLR133W, strain CKI1, stronger effect = lower value
[44] = locus YLR403W, strain SFP1, stronger effect = lower value
[45] = locus YML070W, strain DAK1, stronger effect = lower value
[46] = locus YMR001C, strain CDC5, stronger effect = lower value
[47] = locus YMR205C, strain PFK2 (second series), stronger effect = lower value
[48] = locus YMR277W, strain FCP1, stronger effect = lower value
[49] = locus YNL006W, strain LST8, stronger effect = lower value
[50] = locus YNL020C, strain ARK1, stronger effect = lower value
[51] = locus YNL161W, strain CBK1, stronger effect = lower value
[52] = locus YNL183C, strain NPR1, stronger effect = lower value
[53] = locus YNL207W, strain RIO2, stronger effect = lower value
[54] = locus YNL222W, strain SSU72, stronger effect = lower value
[55] = locus YNL307C, strain MCK1 (second series), stronger effect = lower value
[56] = locus YOL078W, strain AVO1, stronger effect = lower value
[57] = locus YOL136C, strain PFK27, stronger effect = lower value
[58] = locus YOR061W, strain CKA2, stronger effect = lower value
[59] = locus YOR119C, strain RIO1, stronger effect = lower value
[60] = locus YOR231W, strain MKK1, stronger effect = lower value
[61] = locus YOR329C, strain SCD5, stronger effect = lower value
[62] = locus YPL031C, strain PHO85, stronger effect = lower value
[63] = locus YPL153C, strain RAD53, stronger effect = lower value
[64] = locus YPL204W, strain HRR25, stronger effect = lower value
[65] = locus YPL209C, strain IPL1, stronger effect = lower value
[66] = locus YPL256C, strain CLN2, stronger effect = lower value
[67] = locus YPR025C, strain CCL1, stronger effect = lower value
[68] = locus YPR106W, strain ISR1, stronger effect = lower value
[69] = locus YPR111W, strain DBF20, stronger effect = lower value
[70] = strain NNK1, stronger effect = lower value
[71] = strain TSCII, stronger effect = lower value

Measured: normalized growth

CC(C)(C)C(=O)N(Cc1cccnc1)Cc1ccc(Cl)cc1Cl
inactive: [1] 0.998 | [2] 0.988 | [3] 1 | [4] 0.986 | [5] 0.995 | [6] 0.992 | [7] 0.992 | [8] 0.985 | [9] 0.982 | [10] 0.997 | [11] 0.914 | [12] 0.993 | [13] 0.991 | [14] 1 | [15] 0.948 | [16] 0.842 | [17] 0.948 | [18] 0.998 | [19] 0.996 | [20] 0.993 | [21] 0.9 | [22] 1 | [23] 0.928 | [24] 1.01 | [25] 0.936 | [26] 1.07 | [27] 1.01 | [28] 1.02 | [29] 0.935 | [30] 0.983 | [31] 1.04 | [32] 0.96 | [33] 0.909 | [34] 0.998 | [35] 0.909 | [36] 0.995 | [37] 0.973 | [38] 0.938 | [39] 0.943 | [40] 0.995 | [41] 0.99 | [42] 1.02 | [43] 0.952 | [44] 0.913 | [45] 0.907 | [46] 0.995 | [47] 0.936 | [48] 0.996 | [49] 1 | [50] 0.934 | [51] 0.997 | [52] 1.02 | [53] 1 | [54] 0.993 | [55] 0.963 | [56] 1 | [57] 0.919 | [58] 0.906 | [59] 0.988 | [60] 1.02 | [61] 0.996 | [62] 0.925 | [63] 0.917 | [64] 0.927 | [65] 0.989 | [66] 1.02 | [67] 0.995 | [68] 0.992 | [69] 0.997 | [70] 0.993 | [71] 0.996

Cc1nc(-c2ccccn2)nc(SCc2ccccc2)c1Cl
active: [26] 0.843 | [42] 0.802
inactive: [1] 0.946 | [2] 0.945 | [3] 0.941 | [4] 0.94 | [5] 0.954 | [6] 0.949 | [7] 0.939 | [8] 0.942 | [9] 0.94 | [10] 0.93 | [11] 0.844 | [12] 0.94 | [13] 0.922 | [14] 0.942 | [15] 0.849 | [16] 0.747 | [17] 0.826 | [18] 0.935 | [19] 0.935 | [20] 0.943 | [21] 0.887 | [22] 0.94 | [23] 0.829 | [24] 0.853 | [25] 0.705 | [27] 0.766 | [28] 0.849 | [29] 0.86 | [30] 0.935 | [31] 0.862 | [32] 0.927 | [33] 0.798 | [34] 0.936 | [35] 0.786 | [36] 0.792 | [37] 0.96 | [38] 0.849 | [39] 0.875 | [40] 0.937 | [41] 0.869 | [43] 0.876 | [44] 0.772 | [45] 0.816 | [46] 0.942 | [47] 0.864 | [48] 0.941 | [49] 0.94 | [50] 0.827 | [51] 0.942 | [52] 0.826 | [53] 0.921 | [54] 0.943 | [55] 0.807 | [56] 0.938 | [57] 0.834 | [58] 0.815 | [59] 0.843 | [60] 0.819 | [61] 0.946 | [62] 0.791 | [63] 0.793 | [64] 0.834 | [65] 0.952 | [66] 0.934 | [67] 0.942 | [68] 0.95 | [69] 0.955 | [70] 0.945 | [71] 0.933

Cc1nc(-c2ccccn2)nc(N(C)Cc2ccccc2)c1Cl
inactive: [1] 0.951 | [2] 0.961 | [3] 0.967 | [4] 0.955 | [5] 0.968 | [6] 0.962 | [7] 0.956 | [8] 0.962 | [9] 0.951 | [10] 0.961 | [11] 0.997 | [12] 0.965 | [13] 0.948 | [14] 0.956 | [15] 0.971 | [16] 0.93 | [17] 0.975 | [18] 0.953 | [19] 0.94 | [20] 0.963 | [21] 1 | [22] 0.976 | [23] 0.964 | [24] 1.04 | [25] 0.863 | [26] 0.932 | [27] 0.95 | [28] 0.998 | [29] 0.954 | [30] 0.952 | [31] 0.966 | [32] 0.973 | [33] 0.972 | [34] 0.969 | [35] 0.958 | [36] 0.952 | [37] 0.982 | [38] 0.97 | [39] 0.945 | [40] 0.96 | [41] 1.01 | [42] 1 | [43] 0.968 | [44] 0.959 | [45] 0.966 | [46] 0.956 | [47] 0.981 | [48] 0.964 | [49] 0.975 | [50] 0.973 | [51] 0.964 | [52] 1 | [53] 0.959 | [54] 0.96 | [55] 0.922 | [56] 0.96 | [57] 0.963 | [58] 0.941 | [59] 0.991 | [60] 0.994 | [61] 0.955 | [62] 0.952 | [63] 0.943 | [64] 0.938 | [65] 0.958 | [66] 0.985 | [67] 0.963 | [68] 0.974 | [69] 0.976 | [70] 0.979 | [71] 0.953
